# Screening data (PubChem BioAssay)
# HSP90 inh = HSP90 inhibitors, primary screen, cell lysate, luminescence; Heat shock protein HSP 90 (rabbit reticulocyte lysate; luciferase refolding); Rabbit reticulocyte lysate, luciferase refolding luminescence, 3 h; 290,000 compounds, 0.91% hits; inhibition, % at 5.6 µM;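 active = inhibition above the screen-wide mean plus 3 SD, computed separately per campaign, cut at about 16% in these data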;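 also: 0% = DMSO wells and 100% = 60 µM geldanamycin wells; inhibitors lower the luminescence because luciferase stays unfolded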
# Hsp70 activator = Hsp70 transcriptional activators, primary screen, cell-based, HeLa, Hsp70 promoter luciferase, luminescence, 10 µM | HeLa Hsp70 promoter luciferase reporter; scaled: vehicle 0, proteasome-inhibitor control 100% | activation, % at 10 µM | 200,000 compounds, 0.04% hits | AID 1203, 2008;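 active = activation above the mean across all tested compounds plus 3 SD, cutoff set per campaign, cut at about 5.5% in these data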;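 also: 100% = MG132 at 30 µM as the positive control and 0% = DMSO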
# HSF1 inhib = HSF1 inhibitors in luciferase reporter cells, primary screen, cell-based, NIH3T3, luminescence. NIH3T3-HGL HSE-luciferase, MG132-induced, luminescence 8 h; active compounds read low. activity change, negative = inhibition, % at 7.5 µM (by protocol). 300,000 compounds, 0.77% hits. AID 2098, 2009;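 active = more than half of replicate wells show activity change below -50%, luminescence cut by over half; inconclusive = some wells, but at most half, below -50%; inactive = no replicate well below -50%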;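 also: luciferase reports HSF-1 transcriptional activity via heat shock element; 0% = median of DMSO wells and -100% = zero luminescence signal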
# pCIP destab = p/CIP-EGFP fusion destabilizers, primary screen, fluorescence, F442A cells. AID 1984, 2009. 16 h. 290,000 compounds, 0.01% hits. decrease of EGFP signal, % at 10 µM. Q05BA5;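 active = EGFP signal decrease of at least 30% at 10 µM or well 3 SD below plate mean, unless failing retest; inactive = the rest, including hits failing retest or dose response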
# NALP1 inh = NALP1 inflammasome inhibitors in reconstituted yeast, colorimetric, S. cerevisiae, triplicate retest. S. cerevisiae NALP1/ASC/caspase-1 growth, X-gal OD620, 72 h. inhibition, % at 10 µM. 280,000 compounds, 0.61% hits; in the data active = inhibition mostly above about 24%, no sharp cut-off; inactive = mostly below about 32%
# HSF-1 act = HSF-1 activators, primary screen, NIH3T3-HGL cells, MG132 stress, luminescence, single point. 300,000 compounds, 1.7% hits. NIH3T3-HGL HSF-1 luciferase reporter, 8 h; 100% = twice DMSO control signal. activation, % at 9 µM;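 active = mean replicate activation of at least 50% with a set share of replicates each reaching 50%; inconclusive = only one of those two conditions met; inactive = mean below 50% and too few replicates reaching it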;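 also: 0% = median of the neutral control wells and 100% = twice that signal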
# HSP90 inh confirm = HSP90 inhibitors, confirmation, cell lysate, luminescence; AID 1846, 2009; rabbit reticulocyte lysate, luciferase refolding luminescence, 3 h; shares compounds with HSP90 inh; inhibition, % at 5.9 µM; 2,300 compounds, 64% hits; in the data active = inhibition above about 18%;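 also: 0% = vehicle wells and 100% = reference inhibitor wells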
# luciferase ctr = firefly luciferase inhibitors, HSP90 counter-screen, confirmation, artefact control for HSP90 inhibitor project, biochemical, luminescence, triplicate; shares compounds with HSP90 inh; purified native firefly luciferase; inhibition, % at 5.9 µM; 2,300 compounds, 48% hits; AID 1847, 2009;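 active = inhibition above the mean inhibition of all tested sample wells plus 3 SD, cut at about 10% in these data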;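 also: 0% = DMSO with luciferase and 100% = wells lacking luciferase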
# Target sequence (P08659 whole entry, looked up): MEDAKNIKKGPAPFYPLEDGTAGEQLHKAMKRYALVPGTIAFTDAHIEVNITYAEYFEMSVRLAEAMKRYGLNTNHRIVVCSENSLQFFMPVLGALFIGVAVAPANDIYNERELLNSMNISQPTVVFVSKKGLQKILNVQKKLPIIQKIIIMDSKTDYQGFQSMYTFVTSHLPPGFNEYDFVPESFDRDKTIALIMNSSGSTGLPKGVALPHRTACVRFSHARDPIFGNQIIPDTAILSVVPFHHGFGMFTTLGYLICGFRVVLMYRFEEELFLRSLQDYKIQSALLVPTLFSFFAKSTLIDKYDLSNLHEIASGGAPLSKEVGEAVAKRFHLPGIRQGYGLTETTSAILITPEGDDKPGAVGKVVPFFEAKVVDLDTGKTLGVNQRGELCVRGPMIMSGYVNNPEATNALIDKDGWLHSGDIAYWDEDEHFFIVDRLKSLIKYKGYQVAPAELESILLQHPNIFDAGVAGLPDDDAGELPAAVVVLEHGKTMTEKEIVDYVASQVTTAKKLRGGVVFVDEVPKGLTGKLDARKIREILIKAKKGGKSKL
# * marks the source's active call; other numbers are inactive results; ? = inconclusive; nt = no result shown. Rows were chosen to be rich in hits. Some 3.8% of all compounds tested hit in one or more screens of this group.
SMILES,HSP90 inh,Hsp70 activator,HSF1 inhib,pCIP destab,NALP1 inh,HSF-1 act,HSP90 inh confirm,luciferase ctr
Cc1ccc2[nH]c3c(c2c1)CN(C(=O)CN1CCCCC1)CC3,-2,nt,-3,4,nt,-3,nt,nt
COc1ccc(/C=C/C(=O)NC(=S)NNC(=O)c2cc(OC)c(OC)c(OC)c2)cc1,26*,nt,-6,-11,nt,11,61*,27*
Cc1cccc(-c2noc(C3CCCCC3)n2)c1,65*,0,15,-145,3,38,6,-12
CC(C)Cc1cc(C(=O)Nc2cccc(O)c2)no1,39*,nt,8,-12,20,21,71*,65*
CCCCC(CC(O)COCC(C)C)C(=O)NNC(=S)Nc1ccccc1 (configuration not stated),-4,0,0,2,22,10,nt,nt
COc1cc2sc3ccc(C#Cc4ccc(N)cc4)cc3c(=O)c2cc1OC,nt,nt,3,nt,nt,-10,nt,nt
CCc1sc(C(=O)Nc2ncccc2O)cc1C,22*,nt,20,7,4,21,52*,42*
CN(C)CCCN(C(=O)CCSc1ccccc1)c1nc2cc3c(cc2s1)OCO3,57*,0,-14,5,-5,-9,-3,-13
Cc1ccccc1NC1=C/C(=N\S(=O)(=O)c2ccc(C(=O)O)cc2)c2ccccc2C1=O,98*,nt,-9,-10,19,-1,96*,-11
COc1cc(C(=O)NNC(=O)c2ccccc2Br)ccc1OCC(=O)N1CCOCC1,nt,nt,-1,nt,nt,-9,nt,nt
O=C(Cc1coc2cc3c(cc12)CCC3)OCC(=O)N1CCCC1=O,27*,0,-47,5,11,-49,12,-19
CCOC(=O)c1c2c3c(cccc3n(C)c1=O)C(=O)c1ccccc1-2,44*,nt,7,-12,17,-4,2,-4
CCOC(=O)Cn1cc(Cl)cc(C(=O)Nc2ccccc2)c1=O,1,nt,10,-9,15,3,nt,nt
O=C(O)c1ccc(S(=O)(=O)/N=C2\C=C(Nc3ccccc3F)C(=O)c3ccccc32)cc1,92*,nt,51,-1,80*,65*,94*,-15
COc1ccc(C(=O)COC(=O)CCN2C(=O)[C@@H]3[C@H](C2=O)[C@@H]2C[C@H]3C(Br)C2Br)cc1 (some centres not stated),6,0,-3,-5,3,-5,nt,nt
O=c1oc(Nc2ccc(F)cc2)nc2ccccc12,18*,0,12,-4,2,23,9,-21
Cc1c(NC(=O)C(C)N2C(=O)C3CCCCC3C2=O)c(=O)n(-c2ccccc2)n1C (configuration not stated),0,0,-4,5,-4,-4,nt,nt
Cc1ccc(OCC(=O)Nc2ccccc2F)cc1C,3,0,0,-23,14,-9,nt,nt
COc1cccc(C(=O)Nc2ccc(C)cc2)c1,9,0,21,10,9,32,nt,nt
CCN(CC)c1ccc2cc(-c3nc4ccccc4[nH]3)c(=O)oc2c1,35*,0,-33,-335,41,-42,68*,67*
C/C(=N\Nc1ccc(Cl)c(C(=O)O)c1)c1cccc([N+](=O)[O-])c1,18*,nt,1,-12,6,6,2,-14
Cc1ccc2nc(-c3cc(-c4ccccc4)no3)cn2c1,25*,nt,2,-6,nt,9,69*,58*
Cc1ccc(N=Nc2ccc3ccccc3c2O)cc1,59*,nt,-73*,-5,8,-78,77*,73*
COc1ccc2[nH]c(O)c(N=NC(=O)Cc3cccs3)c2c1,23*,nt,-6,3,nt,-26,-9,-17
CCS(=O)(=O)Nc1cccc(-c2nc3cccnc3s2)c1,-5,nt,7,-9,nt,5,nt,nt
SMILES,HSP90 inh,Hsp70 activator,HSF1 inhib,pCIP destab,NALP1 inh,HSF-1 act,HSP90 inh confirm,luciferase ctr
CCOC(=O)c1c(C)[nH]c(C2=NNC(=NC3CC3)SC2)c1C,55*,0,-2,-11,-5,-1,84*,75*
O=C(CCl)Nc1c2c(nn1-c1ccccc1)CSC2,-2,nt,7,-10,-3,-2,nt,nt
O=C(Nc1cccc(-c2cn3c(n2)SCC3)c1)c1ccc2ccccc2n1,50*,0,1,-1,-1,-6,31*,-1
COc1ccc(/C=N/Nc2cc(OC)ncn2)cc1,18*,0,33,-5,23,69*,31*,26*
CCOc1cccc(C(=O)Nc2cccc(C(C)=O)c2)c1,0,0,42,7,17,45,nt,nt
CCc1ccc(N(C(=O)c2snc(C(N)=O)c2N)C(C(=O)NC2CCCC2)c2ccco2)cc1 (configuration not stated),0,nt,4,1,13,6,nt,nt
CC1(C)CN=C(N(Cc2ccccc2)C(=O)Nc2ccccc2)S1,19*,0,-6,3,38,-2,29*,19*
S=C(N/N=C1\CCc2ccccc21)NC1CCCCC1,26*,0,-55*,12,18,-64,34*,0
Cc1ccc(NCc2ccccc2O)cc1C,-3,0,16,-11,5,22,nt,nt
COc1cccc(CNn2cnnc2)c1O,-8,0,-3,-9,5,8,nt,nt
O=S(N1CCCCC1)C12CC3CC(CC(C3)C1)C2 (configuration not stated),40*,0,-6,1,5,-5,-3,-6
Cc1ccccc1S(=O)(=O)Nc1cccnc1,-4,0,10,-1,8,18,nt,nt
CCOC(=O)C1=C(C)NC(=O)NC1c1ccsc1 (configuration not stated),-4,0,3,0,2,18,nt,nt
O=C(Nc1cccc2nsnc12)c1ccc(-c2cccc(Cl)c2)o1,17*,0,nt,-6,4,nt,2,-9
CCOCC(=O)Nc1cc(C(=O)NCCc2ccccc2)ccc1Cl,17*,0,13,5,-8,13,32*,-20
CCc1ccc(OCc2ccc(C(=O)O)o2)cc1,96*,nt,-8,-13,-2,-15,94*,68*
C/C(=N\Nc1ccccn1)c1ccc(S(=O)(=O)NCc2ccco2)cc1,-4,0,14,6,15,9,nt,nt
CCCCCN(C(=O)CCCSc1nncs1)c1c(N)n(CCCC)c(=O)[nH]c1=O,0,0,5,-6,-1,10,nt,nt
